{"source": "PubChem BioAssay AID411", "about": "(National Center for Advancing Translational Sciences (NCATS), 2006)", "note": "Out of some 72,000 compounds screened, about 1,600 (2.2%) were called active. Only a selection was taken, and actives are over-represented in it overall. Values without a mark were called inactive. Calls follow the shape of the dose curve; as a rule, active = well fitted inhibition curve with a large enough effect; inconclusive = small, poorly fitted or top-dose-only effect; inactive = flat fitted curve, though single readings scatter. % is scaled to controls: 0 for no effect and ±100 for the full control effect; potency is read from the fitted curve at half-maximal effect.", "data": [{"target": "Luciferin 4-monooxygenase (Photinus pyralis) (UniProt P08659)", "sequence (P08659 whole entry, looked up)": "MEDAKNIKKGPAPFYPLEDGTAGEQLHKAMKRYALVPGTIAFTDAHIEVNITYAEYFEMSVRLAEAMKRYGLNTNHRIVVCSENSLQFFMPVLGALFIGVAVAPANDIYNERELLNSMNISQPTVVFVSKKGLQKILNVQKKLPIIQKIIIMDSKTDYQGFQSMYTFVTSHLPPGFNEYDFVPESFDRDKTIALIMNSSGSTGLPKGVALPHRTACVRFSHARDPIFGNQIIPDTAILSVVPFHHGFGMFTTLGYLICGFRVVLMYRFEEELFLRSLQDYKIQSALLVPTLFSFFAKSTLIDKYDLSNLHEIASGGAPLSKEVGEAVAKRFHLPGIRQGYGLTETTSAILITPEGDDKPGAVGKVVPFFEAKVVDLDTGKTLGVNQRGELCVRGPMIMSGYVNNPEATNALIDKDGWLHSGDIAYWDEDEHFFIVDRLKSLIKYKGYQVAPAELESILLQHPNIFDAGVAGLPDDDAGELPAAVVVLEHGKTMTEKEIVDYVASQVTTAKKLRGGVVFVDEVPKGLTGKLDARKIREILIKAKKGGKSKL", "experiment": "qHTS Assay for Inhibitors of Firefly Luciferase; also: nearly all actives have a fitted effect of over 40% in size", "settings": "purified firefly luciferase, luminescence, 8 min; series mostly up to 57.1 µM; activity change, negative = inhibition: at the top concentration", "method": "To aid in the interpretation of high-throughput screening (HTS) results derived from luciferase-based assays, we used quantitative HTS, an approach that defines the concentration-response behavior of each library sample, to profile the ATP-dependent luciferase from Photinus pyralis against more than 72 000 samples. Luciferase (PKLight, Cambrex Corporation) was assayed for its ability to generate light using ATP and luciferin as substrates. The ATP concentration in the assay (10 uM) was within the linear range of enzyme activity for the assay conditions used. See following reference for further details: [1] Auld DS, Southall NT, Jadhav A, Johnson RL, Diller DJ, Simeonov A, Austin CP, Inglese J. Characterization of chemical libraries for luciferase inhibitory activity. J Med Chem. 2008 Apr 24;51(8):2372-86. Auld DS, Zhang YQ, Southall NT, Rai G, Landsman M, Maclure J, Langevin D, Thomas CJ, Austin CP, Inglese J. A Basis for Reduced Chemical Library Inhibition of Firefly Luciferase Obtained from Directed Evolution. J. Med. Chem., 2009, 52 (5), pp 1450#1458 [3] Auld DS, Thorne N, Nguyen DT, Inglese J. A specific mechanism for nonspecific activation in reporter-gene assays. ACS Chem Biol. 2008 Aug 15;3(8):463-70. Auld DS, Thorne N, Maguire WF, Inglese J. Mechanism of PTC124 activity in cell-based luciferase assays of nonsense codon suppression. Proc Natl Acad Sci U S A. 2009 Mar 3;106(9):3585-90. Inglese J, Auld DS, Jadhav A, Johnson RL, Simeonov A, Yasgar A, Zheng W, Austin CP. Quantitative high-throughput screening: a titration-based approach that efficiently identifies biological activities in large chemical libraries. Proc Natl Acad Sci U S A. 2006 Aug 1;103(31):11473-8.\nFour uL of substrate mix (final concentration, 50 mM imidazole pH 7.2, 50 mM KCl, 7 mM MgCl2, 10 uM ATP, 0.01% Tween 20, 0.05% BSA) was dispensed into white 1536 well plates. Twenty-three nL of compound was delivered by a pin tool and 2 uL of luciferase detector mix (PKLight, Cambrex) was added. Following 8-minute incubation at ambient temperature, luminescence was measured by a ViewLux (Perkin Elmer) at 5 seconds exposure/plate.", "values": [{"smiles": "COc1ccc(NC(=O)Nc2cccc3cccnc23)cc1", "Potency": "5.01 µM (active)"}, {"smiles": "c1ccc(CN2CC[C@@]3(CCCNC3)C2)cc1", "activity change, negative = inhibition": "0.194% [at 11.4 µM]"}, {"smiles": "CC(C)(c1ccc(OC[C@@H]2CO2)cc1)c1ccc(OC[C@H]2CO2)cc1", "activity change, negative = inhibition": "2.01%"}, {"smiles": "CC[C@]1(O)C(=O)OCc2c1cc1n(c2=O)Cc2cc3ccccc3nc2-1", "activity change, negative = inhibition": "1.26% [at 11.4 µM]"}, {"smiles": "Cc1cccc([C@H](C)c2cnc[nH]2)c1C", "activity change, negative = inhibition": "-0.831%"}]}]}
